High-throughput results: PubChem BioAssay, several laboratories
The list is not random: actives were taken first. Their share in the collection is about 1.1%.
ABCB6 inh MLPCN – blocks the human ABCB6 transporter | AID 602162 | K562-ABCB6 porphyrin accumulation, flow cytometry, 1 h; stronger effect = lower value | hit rate 0.19% among 360,000 | Q9NP58 | fluorescence ratio to DMSO, % at 10 µM;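 active means fluorescence ratio to DMSO below 75%, the collection mean minus 3 SD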;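 further: signal is porphyrin accumulated inside mitochondria; 100% equals median channel fluorescence of DMSO control wells; lower ratio means ABCB6 inhibition with less porphyrin fluorescence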
CaV13 ICDI inh – Primary screen for inhibitors of IQ motif and Ca2+-dependent inactivation inhibitor domain binding in CACNA1D, Förster resonance energy transfer in living cells, … | HEK cells, CFP/YFP FRET ICDI-IQ, plate reader, 10 min; percent FRET-ratio fall versus neutral wells | inhibition, % at 12.3 µM | hit rate 0.098% among 340,000 | AID 743397;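 active means mean replicate inhibition of at least 30% and at least 1% of replicates passing that level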;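 further: 0% = median of the neutral control wells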
VLA-4 inh – inhibition in a human VLA-4 binding assay. P13612. hit rate 0.2% among 330,000. inhibition, % (about 7 µM as worked out from the volumes in the protocol). VLA-4 expressing cells, ligand binding flow cytometry; in the data active means inhibition above about 50%
Granule exo inh – lytic granule exocytosis inhibition. TALL-104 LAMP-1 surface exposure, flow cytometry; cells stimulated with thapsigargin and PMA. inhibition, % at 10 µM. hit rate 0.66% among 360,000. AID 651702;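 active means inhibition above about 55%, limit read from the data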
ABCB6 inh CP1 – inhibitors of human ABC transporter ABCB6; shares compounds with ABCB6 inh MLPCN; K562-ABCB6 porphyrin accumulation, flow cytometry, 1 h; stronger effect = lower value; ratio response (% of DMSO), % at 10 µM; 700 tested, under 10 active; AID 602430;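 active means repeat-averaged ratio response below 75% of DMSO, the collection mean minus 3 SD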;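 further: median porphyrin fluorescence at 575 nm with 488 nm excitation from mitochondria; lower ratio means less porphyrin signal so ABCB6 inhibition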
Starred values were filed as active, the others as inactive; i = inactive; nt = no result given.

SMILES | ABCB6 inh MLPCN | CaV13 ICDI inh | VLA-4 inh | Granule exo inh | ABCB6 inh CP1
COc1ccc(S(=O)(=O)NC(=O)C2(C)CCN2C(=O)Cc2cccc3ccccc23)cc1 (stereo not given) | 104 | -7 | nt | -3 | 99
COC(=O)c1ccc(NC(=O)c2nc(S(=O)(=O)Cc3cccc(C)c3)ncc2Cl)cc1 | 41* | -3 | 21 | 35 | 91
COC(=O)c1ccccc1NC(=O)c1noc2c1CC(C(C)(C)C)CC2 (stereo not given) | 69* | -9 | -16 | -1 | 100
CCCCNC(=O)C[C@H]1C[C@@]2(C(=O)OC)C(=C[C@H](COCc3ccccc3)O[C@@H]2C)N(Cc2ccc3c(c2)OCO3)C1=O | nt | -9 | nt | nt | nt
CCNc1ccc(S(=O)(=O)NCCN(C)C)cc1[N+](=O)[O-] | 101 | -6 | 3 | -4 | nt
CN(C)C1=NC[C@H](Cc2ccccc2)N1CC1CCCC1 | 72* | -10 | 29 | -14 | 98
CCn1nc(C)cc1C(=O)Sc1ccc(C)cc1 | 102 | -5 | -130 | -5 | nt
CC(C)N1CCc2c(sc(NC(=O)C3CCCCC3)c2C(N)=O)C1 | 102 | -5 | -1 | 3 | nt
O=C1N[C@@H](Cc2ccccc2)C(=O)N1CCN1CCOCC1 | 48* | -8 | 11 | -1 | 97
COc1cccc(NC(=O)COC(=O)CCCC2=NS(=O)(=O)c3ccccc3N2)c1 | 14* | -2 | 0 | 0 | 102
NS(=O)(=O)c1ccc(NC(=O)CN2CCc3ccccc3C2)cc1 | 73* | -3 | 8 | -6 | 99
COc1ccc(S(=O)(=O)NC(=O)C2(C)CCN2C(=O)Cc2ccc(-c3ccccc3)cc2)cc1 (stereo not given) | 98 | -5 | nt | -9 | nt
COc1ccc(OC)c(NC(=O)C2CC(=O)N(CCc3ccc(F)cc3)C2)c1 (stereo not given) | 48* | nt | nt | -1 | 100
Cc1ccc(S(=O)(=O)N(C)CC(=O)NCCCn2ccnc2)cc1 | 61* | -7 | 0 | -3 | 101
C#CC1c2ccccc2CCN1CC=C (stereo not given) | nt | -4 | nt | nt | nt
COC(=O)[C@]12C[C@H](CC(=O)NCCC(C)C)C(=O)N(Cc3ccccc3)C1=C[C@H](C1CCCC1)O[C@@H]2C | nt | -10 | nt | nt | nt
c1ccc2c(c1)nnn1c3ccccc3nc21 | nt | nt | 30 | nt | nt
CCCCCCC(=O)N1CCC(c2nc3c(nnn3Cc3ccccc3Cl)c(=O)[nH]2)CC1 | 93 | -9 | 0 | -1 | 101
Cc1ccc(/C=N/NC(=O)c2nnn(-c3nonc3N)c2CSc2ccccc2)cc1 | 98 | -3 | 0 | 4 | nt
CC1CN(CC(=O)Nc2nc(-c3ccc(Cl)cc3)cs2)CC(C)O1 (stereo not given) | 220 | -3 | 11 | -15 | nt
O=C(C1CCCCC1)N1CCC(c2nc3c(nnn3Cc3c(F)cccc3Cl)c(=O)[nH]2)CC1 | 104 | nt | -10 | -6 | 101
CCOC(=O)c1ccc(NC(=O)CSc2nnc(CNC(=O)c3ccco3)o2)cc1 | 14* | -2 | -7 | 0 | 98
CC1(C(=O)NS(=O)(=O)c2ccc(F)cc2F)CCN1C(=O)Cc1cccc2ccccc12 (stereo not given) | 97 | -6 | nt | -1 | 100
CCCOc1ccc(/C=C2\SC(N)=NC2=O)cc1OC | 96 | -3 | -3 | -7 | nt
O=C(CCN1C(=O)C2C3CC(C(Br)C3Br)C2C1=O)OCC(=O)c1ccccc1 (stereo not given) | 71* | -5 | 3 | 6 | 99
SMILES | ABCB6 inh MLPCN | CaV13 ICDI inh | VLA-4 inh | Granule exo inh | ABCB6 inh CP1
CC(=O)Nc1ccc(NC(=O)CNC(=O)c2sc3ccccc3c2Cl)cc1 | 96 | -16 | -6 | -1 | nt
O=C(CSc1cccc2cccc(Cl)c12)NCc1cccs1 | i | 0 | 4 | -4 | nt
COc1ccc(CN(CCCN2CCOCC2)C(=O)Nc2ccccc2)cc1OC | 68* | -7 | 3 | -2 | 98
Cc1ccc(C(=O)Nc2cc(C)nn2CCC#N)cc1 | 74* | -3 | -4 | 4 | 97
C#CCOCCOCCOCCNc1nc(N2CCN(C(=O)C([C@@H](C)CC)n3cc(C(N)CC(C)C)nn3)CC2)nc(N2CCN(C(=O)[C@H](CCC(=O)O)n3cc(C(N)Cc4ccc(O)cc4)nn3)CC2)n1 (stereo not given in full) | 99 | nt | -2 | -8 | nt
Cc1cccn2c(=O)c(/C=C(\C#N)C(=O)NC3CCS(=O)(=O)C3)c(N3CC(C)OC(C)C3)nc12 (stereo not given) | 95 | 3 | -7 | -2 | nt
O=C1[C@H]2[C@@H](c3ccccc3)N[C@]3(CCCN(Cc4ccc(F)cc4)C3=O)[C@H]2C(=O)N1Cc1ccccc1 | 104 | -6 | nt | 4 | nt
CCOc1ccc2nc(NC(=O)C3=NN(c4ccccc4)C(=O)CC3)sc2c1 | 74* | -5 | -13 | -2 | 100
COc1cc2c(C(=O)N(C)c3ccc(F)cc3)cn(C)c(=O)c2cc1OC | 14* | -19 | 5 | 19 | 99
